Screen size: about 39,000 compounds; about 1,500 (3.8%) were called active. This excerpt belongs to a sample that is enriched for actives.

Cytotoxicity call data for 40 molecules are collected here from the antibiotic and cytotoxicity screens of Wong et al. (2023).

The experiment deals with HSkMC (human skeletal muscle cells). Put plainly: cytotoxicity call (relative viability < 0.9). Conditions: 10 µM.
Regarding `C[C@H](CO)N1C[C@H](C)[C@@H](CN(C)Cc2cccc(C(F)(F)F)c2)OCc2ccccc2-c2c(n(C)c3ccccc23)C1=O`, the cytotoxicity call was “inactive”.

Turning to `C[C@H](CO)N1C[C@H](C)[C@@H](CN(C)C(=O)c2ccccc2)OCCCC[C@H](C)Oc2ccc(NC(=O)Nc3ccccc3)cc2C1=O`, the cytotoxicity call is “inactive”.

As to `CCS(=O)(=O)Nc1ccc2c(c1)C(=O)N(C)[C@@H]1CC[C@H](CC(=O)N[C@H]3CCN(Cc4ccccc4)C3)O[C@H]1CO2`, the cytotoxicity call was “inactive”.

For the molecule `Cc1ccc(S(=O)(=O)Nc2ccc3c(c2)C(=O)N([C@H](C)CO)C[C@H](C)[C@H](CN(C)Cc2ccc(-c4ccccc4)cc2)O3)cc1`, the cytotoxicity call was “active”.

Consider `COc1ccc(NC(=O)Nc2ccc3c(c2)C(=O)N([C@H](C)CO)C[C@@H](C)[C@H](CN(C)Cc2ccc(Cl)c(Cl)c2)OCCCC[C@H](C)O3)cc1`, for which the cytotoxicity call is “active”.

With `Cc1cc(OCc2nnc(SC3CCCC3)n2-c2cccnc2)ccc1-c1ccc(S(C)(=O)=O)cc1`, the cytotoxicity call is “active”.

Regarding `CN(C)C(=O)C[C@H]1CC[C@@H]2[C@@H](COc3ccc(NS(=O)(=O)c4cccc(F)c4)cc3C(=O)N2C)O1`, the cytotoxicity call is “inactive”.

Regarding `CCC[C@@H]1C[C@@H](C(=O)N[C@H]([C@H]2O[C@H](SC)[C@H](O)[C@@H](O)[C@H]2O)[C@@H](C)Cl)N(C)C1`, the cytotoxicity call was “inactive”.

As to `C[C@H](CO)N1C[C@H](C)[C@@H](CN(C)S(=O)(=O)c2cccs2)Oc2ccc(NS(=O)(=O)c3ccc(F)cc3)cc2C1=O`, the cytotoxicity call is “inactive”.

Take `C[C@@H]1CN([C@@H](C)CO)C(=O)c2cc(NC(=O)Nc3cccc4ccccc34)ccc2O[C@H]1CN(C)C(=O)Nc1cccc2ccccc12`: the cytotoxicity call is “inactive”.

With `COc1ccc(C#Cc2cnc3c(c2)C(=O)N([C@@H](C)CO)C[C@@H](C)[C@H](CN(C)CC2CCOCC2)O3)cc1`, the cytotoxicity call was “inactive”.

With `S=C(NCCCc1cnc[nH]1)NCCCN(Cc1ccc(Cl)c(Cl)c1)c1ccc(Br)cn1`, the cytotoxicity call is “active”.

Consider `COCC(=O)Nc1ccc2c(c1)C(=O)N(C)C[C@@H](OC)[C@@H](C)CN(C(=O)Cc1cccnc1)[C@H](C)CO2`, for which the cytotoxicity call was “inactive”.

For `COC(=O)[C@H]1c2cc3c(c(O)c2[C@@H](O[C@@H]2O[C@H](C)[C@H](OC)[C@](C)(OC)[C@@H]2OC)C[C@@]1(C)O)C(=O)c1c(O)cc2c(c1C3=O)O[C@H]1O[C@@]2(C)[C@@H](O)[C@H](N(C)C)[C@@H]1O`, the cytotoxicity call was “inactive”.

Take `C[C@@H]1CN([C@H](C)CO)C(=O)Cc2cc(NS(=O)(=O)c3ccc(Cl)cc3)ccc2O[C@@H]1CN(C)Cc1ccc(-c2ccccc2)cc1`: the cytotoxicity call was “active”.

As for `Cc1noc(C)c1NC(=O)N(C)C[C@H]1Oc2ccc(NC(=O)Nc3ccc(C(F)(F)F)cc3)cc2C(=O)N([C@H](C)CO)C[C@@H]1C`, the cytotoxicity call was “inactive”.

For `O=C(N[C@@H]1C=C[C@@H](CC(=O)N2CCOCC2)O[C@@H]1CO)c1ccc2c(c1)OCO2`, the cytotoxicity call was “inactive”.

Take `C[C@H]1CN([C@@H](C)CO)C(=O)c2cc(NC(=O)CCCN(C)C)ccc2O[C@H]1CN(C)C(=O)NC1CCCCC1`: the cytotoxicity call was “inactive”.

`CCC(=O)N1C[C@]2(CN(C2)S(=O)(=O)C)c2c(n(c3cc(ccc23)OC)C)[C@@H]1CO`: the cytotoxicity call is “inactive”.

Turning to `COc1ccc(C[C@@H](N)C(=O)N[C@@H]2[C@@H](O)[C@@H](n3cnc4c(N(C)C)ncnc43)O[C@@H]2CO)cc1`, the cytotoxicity call is “active”.

`C[C@@H]1CCCCO[C@@H](CN(C)Cc2ccccc2)[C@H](C)CN([C@H](C)CO)C(=O)c2cc(NC(=O)Nc3cccc4ccccc34)ccc2O1`: the cytotoxicity call was “inactive”.

In the case of `CO[C@H]1CN(C)C(=O)c2ccc(NC(=O)Nc3ccc(Cl)cc3)cc2OC[C@@H](C)N(C(=O)Nc2c(C)noc2C)C[C@H]1C`, the cytotoxicity call is “inactive”.

For the molecule `CC(=O)O.Cc1c(-c2ccc(O)cc2)n(Cc2ccc(OCCN3CCCCCC3)cc2)c2ccc(O)cc12`, the cytotoxicity call is “inactive”.

Take `C[C@H](CO)N1C[C@H](C)[C@H](CN(C)CC2CC2)OCCCC[C@H](C)Oc2ccc(NC(=O)Nc3ccc(C(F)(F)F)cc3)cc2C1=O`: the cytotoxicity call was “inactive”.

As for `C[C@@H]1CN([C@@H](C)CO)C(=O)Cc2cc(NC(=O)C3CCCCC3)ccc2O[C@H]1CN(C)Cc1ccc(Cl)c(Cl)c1`, the cytotoxicity call is “inactive”.

Take `C[C@H]1CN([C@@H](C)CO)C(=O)c2cccc(NC(=O)C3CCOCC3)c2O[C@@H]1CN(C)C(=O)NC1CCCCC1`: the cytotoxicity call was “inactive”.

As for `C[C@H]1CN([C@@H](C)CO)C(=O)c2cccc(NC(=O)Nc3ccc(C(F)(F)F)cc3)c2O[C@@H]1CN(C)Cc1ccncc1`, the cytotoxicity call was “inactive”.

For the molecule `C[C@@H]1CN([C@H](C)CO)C(=O)c2cc(C#CC3(O)CCCC3)cnc2O[C@@H]1CN(C)C(=O)Cc1ccncc1`, the cytotoxicity call was “inactive”.

For `CCCCCCCC/C=C\CCCCCCCC(N)=O`, the cytotoxicity call is “inactive”.

Consider `C[C@H]1CN([C@@H](C)CO)C(=O)Cc2cc(NS(=O)(=O)c3ccccc3)ccc2O[C@H]1CN(C)Cc1ccc(Cl)c(Cl)c1`, for which the cytotoxicity call was “inactive”.

Consider `COc1ccc(CN(C)C[C@@H]2OCCCC[C@H](C)Oc3ccc(NC(=O)Nc4ccc(F)cc4)cc3C(=O)N([C@@H](C)CO)C[C@@H]2C)cc1`, for which the cytotoxicity call was “inactive”.

With `Cc1noc(C)c1NC(=O)N(C)C[C@H]1Oc2c(NS(=O)(=O)c3cn(C)cn3)cccc2C(=O)N([C@@H](C)CO)C[C@H]1C`, the cytotoxicity call was “inactive”.

As for `C(=N\c1nnc2nc[nH]n12)/c1ccco1`, the cytotoxicity call is “inactive”.

As for `COc1ccc(S(=O)(=O)N2C[C@@H](O)COC[C@@H]3O[C@@H](CC(=O)NCCCN4CCOCC4)CC[C@H]32)cc1`, the cytotoxicity call is “inactive”.

As for `CO[C@@H]1CN(C)C(=O)c2cc(NS(=O)(=O)CC(F)(F)F)ccc2OC[C@@H](C)N(Cc2cccnc2)C[C@@H]1C`, the cytotoxicity call was “inactive”.

Consider `Cc1ccc(S(=O)(=O)N(C)C[C@@H]2OCCCC[C@@H](C)Oc3ccc(NC(=O)Nc4cccc5ccccc45)cc3C(=O)N([C@H](C)CO)C[C@@H]2C)cc1`, for which the cytotoxicity call is “inactive”.

As for `C[C@@H]1CN([C@@H](C)CO)C(=O)Cc2cc(NC(=O)Nc3ccc(C(F)(F)F)cc3)ccc2O[C@H]1CN(C)Cc1ccc(C(F)(F)F)cc1`, the cytotoxicity call was “active”.

With `C[C@@H]1CN([C@H](C)CO)C(=O)c2c(c3ccccc3n2C)-c2ccccc2CO[C@H]1CN(C)Cc1ccc(C(F)(F)F)cc1`, the cytotoxicity call was “active”.

Regarding `C[C@H](CO)N1C[C@H](C)[C@H](CN(C)Cc2ccc(Cl)c(Cl)c2)Oc2ccc(NS(=O)(=O)c3ccccc3)cc2CC1=O`, the cytotoxicity call was “inactive”.

Take `CCSc1nnc2c(=O)[nH]c(=O)[nH]c2n1`: the cytotoxicity call is “inactive”.
